One experiment concerns the target TULP4. In words: pooled miR-30 sensor sort-seq; sequence = guide strand. As to conditions: shRNA.
TTTGTCTTATTCAACTTCTTTG registered a sensor-assay potency score (higher = more potent) of -1.04.

In turn, TTCTTCTGCTCGGCTGTCCAGG displayed a sensor-assay potency score (higher = more potent) of -0.627.

As to TTGAAATTTATCCTCTGTGGAG, the sensor-assay potency score (higher = more potent) is -0.662.

Take TTGTCTTATTCAACTTCTTTGA: the sensor-assay potency score (higher = more potent) was -0.83.

For the sequence TACAGCTGTCGTCTGGTTGGTC, the sensor-assay potency score (higher = more potent) was -0.0173.

In the next experiment the target is TUSC2. Described as above. The settings on record: shRNA.
TCCTCATCATAGAACATAGAGC displayed a sensor-assay potency score (higher = more potent) of -1.99.

The sequence TCTTGGTGACGATTGTCTCCTC had a sensor-assay potency score (higher = more potent) of -0.566.

As for TGTCTCCTCATAGAACTCGTGA, the sensor-assay potency score (higher = more potent) was -0.468.

As for AATCAGATTCTTATGCACTCGC, the sensor-assay potency score (higher = more potent) is 0.0606.

Consider TTGGTGACGATTGTCTCCTCAT, for which the sensor-assay potency score (higher = more potent) stood at 0.0125.

The sequence TCATCATAGAACATAGAGCCGC displayed a sensor-assay potency score (higher = more potent) of -0.771.

ATTCTTATGCACTCGCCTCAGC displayed a sensor-assay potency score (higher = more potent) of -1.06.

TTCTTGGTGACGATTGTCTCCT displayed a sensor-assay potency score (higher = more potent) of -0.377.

In turn, AAGCTTGCTCAGCTCCTGCTGC displayed a sensor-assay potency score (higher = more potent) of -0.817.

TAGAACATAGAGCCGCGGCGCG: the sensor-assay potency score (higher = more potent) is -1.07.

With TCATAGAACATAGAGCCGCGGC, the sensor-assay potency score (higher = more potent) is -0.488.

The sequence TCTCCTCATAGAACTCGTGAGC came in with a sensor-assay potency score (higher = more potent) of -1.05.

In the next experiment the target is TUT1. The description is as above. As to conditions: shRNA.
TTGTCCATGACAACACTGGCCA returned a sensor-assay potency score (higher = more potent) of -0.399.

TCCTTGTCCATGACAACACTGG displayed a sensor-assay potency score (higher = more potent) of -1.19.

As to TGACAGAACTTGACCACAGGGC, the sensor-assay potency score (higher = more potent) was found to be 0.248.

Turning to TTTGGACTCGATACACCCCAGG, the sensor-assay potency score (higher = more potent) is -0.836.

For the sequence TAGTTCTACCAGGTGCCGGTGC, the sensor-assay potency score (higher = more potent) is -0.799.

Consider TCTAGCAGTGGTGAAGCTGGAG, for which the sensor-assay potency score (higher = more potent) was -0.366.

The sequence TACTGAGGGAGACATCACCGTG returned a sensor-assay potency score (higher = more potent) of -1.54.

In turn, TTGGGGTCTCTGCTAGTTCCGA had a sensor-assay potency score (higher = more potent) of -1.32.

For AAACACACTTCGAAGTCCCTGG, the sensor-assay potency score (higher = more potent) was 0.0034.

TCGTAGTTCTACCAGGTGCCGG came in with a sensor-assay potency score (higher = more potent) of -1.53.

As for TAGGAAGTACTCAGAGAGCTGA, the sensor-assay potency score (higher = more potent) stood at 0.227.

TTCTCGCAGCTCGTAGTTCTAC returned a sensor-assay potency score (higher = more potent) of -0.83.

A further experiment concerns the target TXLNG. The experiment is described as above. The settings on record: shRNA.
For TTCGATGAGCTTCTTTAGCTTC, the sensor-assay potency score (higher = more potent) was -0.258.

Consider TTCTCATTGAGCTCATTCCTTT, for which the sensor-assay potency score (higher = more potent) is -0.993.

As to TTCCTTACGTTTGAACACCTTA, the sensor-assay potency score (higher = more potent) is -0.525.

ATTTGCTTCTGAACACTCCTGC gave a sensor-assay potency score (higher = more potent) of 0.776.

As for TTCTCTGTTATAAAGTCACTGC, the sensor-assay potency score (higher = more potent) is -0.298.

Consider TTAAACTATTCAAAACTGCTAA, for which the sensor-assay potency score (higher = more potent) is -0.454.

In the case of TTCTTCTTCCTCTCGTGCCTGC, the sensor-assay potency score (higher = more potent) is -0.0706.

In the case of TTGCACTCTGAATCTTGCTGAC, the sensor-assay potency score (higher = more potent) was 0.000943.

TTTAGTTGTACTTCCTGCTGTT gave a sensor-assay potency score (higher = more potent) of 0.906.

TTTTAGTTGTACTTCCTGCTGT returned a sensor-assay potency score (higher = more potent) of 0.554.

With TAACGTCTTATTGTGACGCTGA, the sensor-assay potency score (higher = more potent) was found to be 0.553.

(Values after the OligoGym collection.)
Note: reference of the scale not given here.
